The campaign covered roughly 5,500 compounds. About 2,000 (36%) were called active. Another 18% or so got no clear call; they are omitted. No stated cut-off is given here; in the data, active means normalized growth mostly below about 0.91 (no sharp cut-off); inconclusive means no clear call, values can overlap the other calls; inactive means mostly above about 0.92. The list shows a part of the results.
Assay: chemical genetic growth profiling, strain panel (AID 1159580);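 further: tested at 20 µM; growth read once vehicle control cultures reached saturation at 30 °C; 1 = growth at the plate median or of vehicle wells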
Conditions: growth OD

Measured: normalized growth

CC1=C2[C@](C)(C=CC1=O)C[C@H](O)[C@H]1[C@H](C)C(=O)O[C@]21C
inactive: S. cerevisiae deletion strains, locus YAL013W, strain DEP1, stronger effect = lower value 1.01 | S. cerevisiae deletion strains, locus YBR021W, strain FUR4, stronger effect = lower value 1 | S. cerevisiae deletion strains, locus YBR229C, strain ROT2, stronger effect = lower value 1.01 | S. cerevisiae deletion strains, locus YCL029C, strain bik1, stronger effect = lower value 1.03 | S. cerevisiae deletion strains, locus YDL035C, strain GPR1, stronger effect = lower value 1.02 | S. cerevisiae deletion strains, locus YDL074C, strain BRE1, stronger effect = lower value 1.01 | S. cerevisiae deletion strains, locus YDL101C, strain DUN1, stronger effect = lower value 1.02 | S. cerevisiae deletion strains, locus YDL134C, strain PPH21, stronger effect = lower value 1.01 | S. cerevisiae deletion strains, locus YDL185W, strain tfp1, stronger effect = lower value 1.03 | S. cerevisiae deletion strains, locus YDL192W, strain arf1, stronger effect = lower value 1.04 | S. cerevisiae deletion strains, locus YDR101C, strain arx1, stronger effect = lower value 1.01 | S. cerevisiae deletion strains, locus YDR150W, strain NUM1, stronger effect = lower value 1.01 | S. cerevisiae deletion strains, locus YDR162C, strain NBP2, stronger effect = lower value 1.03 | S. cerevisiae deletion strains, locus YDR318W, strain mcm21, stronger effect = lower value 1.03 | S. cerevisiae deletion strains, locus YDR388W, stronger effect = lower value 1.02 | S. cerevisiae deletion strains, locus YDR502C, strain sam2, stronger effect = lower value 1.03 | S. cerevisiae deletion strains, locus YEL061C, strain CIN8, stronger effect = lower value 1.01 | S. cerevisiae deletion strains, locus YER110C, stronger effect = lower value 1.03 | S. cerevisiae deletion strains, locus YER155C, strain BEM2, stronger effect = lower value 1.01 | S. cerevisiae deletion strains, locus YER167W, strain BCK2, stronger effect = lower value 1.02 | S. cerevisiae deletion strains, locus YGL078C, strain dbp3, stronger effect = lower value 1.04 | S. cerevisiae deletion strains, locus YGL086W, strain mad1, stronger effect = lower value 1.02 | S. cerevisiae deletion strains, locus YGL248W, strain PDE1, stronger effect = lower value 1.01 | S. cerevisiae deletion strains, locus YGR078C, strain PAC10, stronger effect = lower value 1.01 | S. cerevisiae deletion strains, locus YGR135W, strain pre9, stronger effect = lower value 1.01 | S. cerevisiae deletion strains, locus YGR229C, strain SMI1, stronger effect = lower value 1.01 | S. cerevisiae deletion strains, locus YGR252W, strain gcn5, stronger effect = lower value 1.07 | S. cerevisiae deletion strains, locus YHR030C, strain SLT2, stronger effect = lower value 1.01 | S. cerevisiae deletion strains, locus YHR079C, strain IRE1 (second series), stronger effect = lower value 1.03 | S. cerevisiae deletion strains, locus YHR094C, strain hxt1, stronger effect = lower value 1.03 | S. cerevisiae deletion strains, locus YHR129C, strain ARP1, stronger effect = lower value 1.01 | S. cerevisiae deletion strains, locus YHR200W, strain rpn10, stronger effect = lower value 1.03 | S. cerevisiae deletion strains, locus YIL066C, strain RNR3, stronger effect = lower value 1.03 | S. cerevisiae deletion strains, locus YIL073C, strain SPO22, stronger effect = lower value 1.1 | S. cerevisiae deletion strains, locus YIL125W, strain kgd1, stronger effect = lower value 1.03 | S. cerevisiae deletion strains, locus YIR030C, strain dcg1, stronger effect = lower value 1.02 | S. cerevisiae deletion strains, locus YJL095W, strain BCK1, stronger effect = lower value 1.01 | S. cerevisiae deletion strains, locus YJL134W, strain LCB3, stronger effect = lower value 1 | S. cerevisiae deletion strains, locus YJL168C, strain set2, stronger effect = lower value 1.03 | S. cerevisiae deletion strains, locus YJL187C, strain SWE1 (second series), stronger effect = lower value 1.01 | S. cerevisiae deletion strains, locus YJR043C, strain POL32, stronger effect = lower value 1.02 | S. cerevisiae deletion strains, locus YJR075W, strain HOC1, stronger effect = lower value 1.02 | S. cerevisiae deletion strains, locus YKL009W, strain mrt4, stronger effect = lower value 1.04 | S. cerevisiae deletion strains, locus YKL068W, stronger effect = lower value 1.04 | S. cerevisiae deletion strains, locus YKL085W, strain MDH1 (second series), stronger effect = lower value 1.02 | S. cerevisiae deletion strains, locus YKL085W, strain MDH1, stronger effect = lower value 1.02 | S. cerevisiae deletion strains, locus YKL190W, strain CNB1, stronger effect = lower value 1.01 | S. cerevisiae deletion strains, locus YKR001C, strain vps1, stronger effect = lower value 1.03 | S. cerevisiae deletion strains, locus YLR039C, strain RIC1, stronger effect = lower value 1.07 | S. cerevisiae deletion strains, locus YLR058C, strain SHM2, stronger effect = lower value 1.02 | S. cerevisiae deletion strains, locus YLR102C, strain apc9, stronger effect = lower value 1.02 | S. cerevisiae deletion strains, locus YLR262C, strain YPT6, stronger effect = lower value 1.05 | S. cerevisiae deletion strains, locus YLR268W, strain sec22, stronger effect = lower value 1.02 | S. cerevisiae deletion strains, locus YLR330W, strain CHS5, stronger effect = lower value 1.01 | S. cerevisiae deletion strains, locus YLR342W, strain FKS1 (second series), stronger effect = lower value 1.02 | S. cerevisiae deletion strains, locus YLR371W, strain rom2, stronger effect = lower value 1.03 | S. cerevisiae deletion strains, locus YLR418C, strain cdc73, stronger effect = lower value 1.04 | S. cerevisiae deletion strains, locus YML016C, strain PPZ1, stronger effect = lower value 1.01 | S. cerevisiae deletion strains, locus YML032C, strain rad52, stronger effect = lower value 1.05 | S. cerevisiae deletion strains, locus YML124C, strain tub3, stronger effect = lower value 1.03 | S. cerevisiae deletion strains, locus YMR078C, strain ctf18, stronger effect = lower value 1.04 | S. cerevisiae deletion strains, locus YMR223W, strain ubp8, stronger effect = lower value 1.04 | S. cerevisiae deletion strains, locus YMR263W, strain SAP30, stronger effect = lower value 1 | S. cerevisiae deletion strains, locus YMR307W, strain GAS1, stronger effect = lower value 1.08 | S. cerevisiae deletion strains, locus YNL067W, strain RPL9B, stronger effect = lower value 1.01 | S. cerevisiae deletion strains, locus YNL128W, strain TEP1, stronger effect = lower value 1.02 | S. cerevisiae deletion strains, locus YNL153C, strain GIM3, stronger effect = lower value 0.999 | S. cerevisiae deletion strains, locus YNL233W, strain BNI4, stronger effect = lower value 1.01 | S. cerevisiae deletion strains, locus YNL250W, strain rad50, stronger effect = lower value 1.06 | S. cerevisiae deletion strains, locus YNL271C, strain bni1, stronger effect = lower value 1.03 | S. cerevisiae deletion strains, locus YNL298W, strain CLA4, stronger effect = lower value 1.03 | S. cerevisiae deletion strains, locus YNL307C, strain MCK1, stronger effect = lower value 1.04 | S. cerevisiae deletion strains, locus YNL322C, strain KRE1, stronger effect = lower value 1.02 | S. cerevisiae deletion strains, locus YNR052C, strain pop2, stronger effect = lower value 1.04 | S. cerevisiae deletion strains, locus YOL006C, strain TOP1, stronger effect = lower value 1.03 | S. cerevisiae deletion strains, locus YOL012C, strain htz1 0.937 | S. cerevisiae deletion strains, locus YOL147C, strain pex11, stronger effect = lower value 1.03 | S. cerevisiae deletion strains, locus YOR061W, strain CKA2, stronger effect = lower value 1.01 | S. cerevisiae deletion strains, locus YOR069W, strain VPS5, stronger effect = lower value 1 | S. cerevisiae deletion strains, locus YOR136W, strain idh2, stronger effect = lower value 1.03 | S. cerevisiae deletion strains, locus YOR144C, strain elg1, stronger effect = lower value 1.02 | S. cerevisiae deletion strains, locus YOR184W, strain ser1, stronger effect = lower value 1.04 | S. cerevisiae deletion strains, locus YOR316C, strain cot1, stronger effect = lower value 1.02 | S. cerevisiae deletion strains, locus YPL055C, strain LGE1, stronger effect = lower value 1.03 | S. cerevisiae deletion strains, locus YPL241C, strain CIN2, stronger effect = lower value 1.01 | S. cerevisiae deletion strains, locus YPR119W, strain clb2, stronger effect = lower value 1.03 | S. cerevisiae deletion strains, locus YPR141C, strain kar3, stronger effect = lower value 1.04 | S. cerevisiae deletion strains, locus YPR163C, strain tif3, stronger effect = lower value 1.02 | S. cerevisiae deletion strains, locus YPR167C, strain met16, stronger effect = lower value 1.02 | S. cerevisiae deletion strains, strain wtn01, stronger effect = lower value 1 | S. cerevisiae strains, strain wild type, stronger effect = lower value 1.02

— PubChem BioAssay AID1159580 (chemical genetic matrix, 2015)
